# Results filed as inconclusive are left out. Where a call stands in place of a potency, no number is given. Activity calls are given as the source filed them. Unless noted, calls come from the whole dose curve; as a rule, active = well fitted curve in the direction sought with a large enough effect; inconclusive = small, poorly fitted or top-dose-only effect, or another doubt; inactive = no such curve, though single readings can be large; an effect the other way counts as inactive or inconclusive.
# Key:
# [1] = target: Calcium and integrin-binding protein 1 (Homo sapiens) (UniProt Q99828); test: Primary qHTS for Identification of Calcium Integrin Binding Protein 1 (CIB1) Competitor (AID 1508620); settings: CIB1-GST / FITC-alphaIIb peptide fluorescence polarization; series mostly up to 114 µM;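 note: GST tagged CIB1 binding a fluorescein labelled alphaIIb integrin peptide tracer; top concentration of the series differs between compounds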
# How it was run: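 Fluorescence polarization competition: GST-tagged CIB1 (1 uM final) preincubated with compound 15 min at room temperature, then FITC-labelled alphaIIb peptide (100 nM final) added. After 15 min at room temperature, polarization read at Ex 480/Em 540.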
# [2] = target: Cytochrome P450 2D6 (Homo sapiens) (UniProt P10635); test: Cytochrome P450 family 2 subfamily D member 6 (CYP2D6) small molecule antagonists: luciferase biochemical (cell-free) qHTS assay (AID 1645840; active = well fitted curve in the direction sought with a large enough effect in the repeat runs; an effect the other way counts as inactive or inconclusive; note: nearly all actives have a fitted effect of over 55% in size; note: potency is the fitted concentration of half-maximal effect); settings: P450-Glo CYP2D6 enzyme, luciferin luminescence, 1 h; series mostly up to 57.4 µM
# How it was run: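 P450-Glo luminescent screen: recombinant CYP2D6 enzyme–proluciferin substrate mix preincubated with compound 10 min at room temperature, then NADPH regeneration added for 1 h at room temperature. Detection reagent added for 20 min; luciferin light read as relative luminescence units.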
# Calcium and integrin-binding protein 1 (Homo sapiens), sequence (Q99828 whole entry, looked up): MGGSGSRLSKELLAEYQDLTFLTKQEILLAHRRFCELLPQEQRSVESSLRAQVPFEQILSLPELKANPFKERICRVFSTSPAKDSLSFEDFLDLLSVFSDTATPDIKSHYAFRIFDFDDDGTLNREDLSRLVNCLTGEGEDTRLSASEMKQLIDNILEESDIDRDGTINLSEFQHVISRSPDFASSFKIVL
# Cytochrome P450 2D6 (Homo sapiens), sequence (P10635 whole entry, looked up): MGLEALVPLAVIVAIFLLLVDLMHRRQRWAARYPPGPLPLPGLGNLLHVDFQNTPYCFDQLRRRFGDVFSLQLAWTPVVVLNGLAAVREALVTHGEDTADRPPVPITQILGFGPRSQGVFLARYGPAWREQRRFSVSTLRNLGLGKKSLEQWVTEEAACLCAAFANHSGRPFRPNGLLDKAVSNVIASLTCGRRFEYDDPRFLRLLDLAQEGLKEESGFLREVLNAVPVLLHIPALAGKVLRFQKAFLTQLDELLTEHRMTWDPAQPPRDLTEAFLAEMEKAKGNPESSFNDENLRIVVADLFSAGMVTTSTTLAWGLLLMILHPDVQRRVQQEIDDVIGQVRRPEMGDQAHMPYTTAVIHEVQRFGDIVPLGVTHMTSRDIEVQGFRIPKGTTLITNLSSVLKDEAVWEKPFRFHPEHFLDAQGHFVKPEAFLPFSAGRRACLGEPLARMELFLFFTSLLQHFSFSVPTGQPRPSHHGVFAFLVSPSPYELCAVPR
SMILES,Potency [1],Potency [2]
C[C@@H](Nc1ncnc2[nH]c(-c3ccc(O)cc3)cc12)c1ccccc1,inactive,1.34 µM (active)
CCCCNc1ncc(C(=O)NCc2ccc(-n3ccnc3)cc2)c(NC2CCC(O)CC2)n1 (stereo unspecified),inactive,0.674 µM (active)
Cc1nc(C(=O)N2CCC[C@H]2Cc2nnc(-c3ccccc3)o2)c(-c2ccccc2F)s1,inactive,inactive
Cc1cc2sc(NC(=O)Cc3ccccc3)nc2cc1Cl,inactive,inactive
CCOC(=O)N1CCC(CN(Cc2ccc(Cl)cc2)Cc2ccc([N+](=O)[O-])s2)C1 (stereo unspecified),inactive,3.01 µM (active)
COc1c(C)cnc(Cn2cc(C#CCC(C)(C)O)c3c(Cl)nc(N)nc32)c1C,inactive,inactive
O=C(NCCN1CCN(c2cccc3ccc(O)cc23)CC1)c1ccc(F)cc1,inactive,0.0425 µM (active)
COCCN(C(=O)c1cc(OC)c(OC)c(OC)c1)c1nc(-c2ccccc2)cs1,inactive,inactive
O=C(NCCN1CCOCC1)c1cc2c(Oc3ccc(NC(=O)C4(C(=O)Nc5ccc(F)cc5)CC4)cc3)ccnc2[nH]1,inactive,19 µM (active)
COc1cc(C(=O)NC(=S)Nc2cccc(NC(=O)c3ccccc3)c2)cc(OC)c1OC,inactive,inactive
CC(C)(C)c1ccc(C(=O)Nc2cn3cc(-n4ccnc4)ccc3n2)cc1,inactive,inactive
CC(C)c1ccc(NC(=O)c2cccs2)c(-c2nc3ccccc3[nH]c2=O)c1,inactive,13.5 µM (active)
N[C@@H]1c2cccnc2[C@H](OC(=O)N2CCC(n3c(=O)[nH]c4ncccc43)CC2)CC[C@H]1c1cccc(F)c1F,inactive,6.74 µM (active)

# From PubChem BioAssay (NCATS)
